The results in this text go back to the supplement of paper PMC10849652.

Targets with a hit are over-represented here; the source holds about 8,800 in all. About 0.5% of all pairs of compound and target were hits.

Chain of UniProt Q15723 (Q15723 whole entry, looked up): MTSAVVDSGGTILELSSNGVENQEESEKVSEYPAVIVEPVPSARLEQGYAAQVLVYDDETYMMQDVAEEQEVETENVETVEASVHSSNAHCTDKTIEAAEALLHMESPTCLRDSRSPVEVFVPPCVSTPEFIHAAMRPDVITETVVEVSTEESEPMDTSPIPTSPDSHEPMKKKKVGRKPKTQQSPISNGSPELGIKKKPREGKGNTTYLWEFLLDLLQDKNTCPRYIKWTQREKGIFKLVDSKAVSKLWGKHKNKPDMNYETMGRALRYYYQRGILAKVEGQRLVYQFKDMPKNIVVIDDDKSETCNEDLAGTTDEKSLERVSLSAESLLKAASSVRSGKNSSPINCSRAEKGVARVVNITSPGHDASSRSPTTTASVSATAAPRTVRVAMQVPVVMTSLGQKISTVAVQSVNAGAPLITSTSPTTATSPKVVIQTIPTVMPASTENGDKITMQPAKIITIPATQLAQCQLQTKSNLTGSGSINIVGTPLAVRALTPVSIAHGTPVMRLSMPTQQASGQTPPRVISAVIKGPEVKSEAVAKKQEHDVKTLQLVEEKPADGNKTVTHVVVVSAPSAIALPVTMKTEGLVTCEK
Chain of UniProt P51114 (P51114 whole entry, looked up): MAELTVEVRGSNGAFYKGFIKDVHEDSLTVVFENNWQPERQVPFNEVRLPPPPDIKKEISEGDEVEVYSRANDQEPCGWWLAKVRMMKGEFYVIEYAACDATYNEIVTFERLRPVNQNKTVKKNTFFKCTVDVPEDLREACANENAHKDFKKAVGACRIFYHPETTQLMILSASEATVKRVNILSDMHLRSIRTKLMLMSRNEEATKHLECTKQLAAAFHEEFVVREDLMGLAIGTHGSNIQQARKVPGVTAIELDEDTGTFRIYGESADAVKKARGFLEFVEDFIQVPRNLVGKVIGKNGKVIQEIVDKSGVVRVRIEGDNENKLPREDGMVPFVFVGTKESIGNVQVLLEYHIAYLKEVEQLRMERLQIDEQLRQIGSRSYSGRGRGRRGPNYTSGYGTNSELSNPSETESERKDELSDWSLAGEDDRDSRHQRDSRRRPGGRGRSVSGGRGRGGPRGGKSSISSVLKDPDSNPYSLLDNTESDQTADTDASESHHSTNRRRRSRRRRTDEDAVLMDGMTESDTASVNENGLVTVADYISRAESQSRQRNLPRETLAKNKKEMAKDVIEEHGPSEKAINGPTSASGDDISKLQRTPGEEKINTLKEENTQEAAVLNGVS
Chain of UniProt Q9UI10 (Q9UI10 whole entry, looked up): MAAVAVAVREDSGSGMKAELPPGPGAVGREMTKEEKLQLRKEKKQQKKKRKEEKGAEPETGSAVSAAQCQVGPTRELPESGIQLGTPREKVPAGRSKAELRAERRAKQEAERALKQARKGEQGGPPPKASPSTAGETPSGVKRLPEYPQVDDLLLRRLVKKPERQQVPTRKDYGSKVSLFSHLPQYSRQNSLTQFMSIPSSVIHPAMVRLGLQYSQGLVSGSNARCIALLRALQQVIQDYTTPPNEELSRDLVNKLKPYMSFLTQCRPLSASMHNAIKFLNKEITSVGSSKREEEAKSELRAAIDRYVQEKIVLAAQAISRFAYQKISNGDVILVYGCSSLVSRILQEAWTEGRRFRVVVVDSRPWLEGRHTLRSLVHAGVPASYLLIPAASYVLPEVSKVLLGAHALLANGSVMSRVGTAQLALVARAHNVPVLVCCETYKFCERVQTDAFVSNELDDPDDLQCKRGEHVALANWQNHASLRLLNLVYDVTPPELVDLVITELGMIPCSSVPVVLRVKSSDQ
Chain of UniProt P06241 (P06241 whole entry, looked up): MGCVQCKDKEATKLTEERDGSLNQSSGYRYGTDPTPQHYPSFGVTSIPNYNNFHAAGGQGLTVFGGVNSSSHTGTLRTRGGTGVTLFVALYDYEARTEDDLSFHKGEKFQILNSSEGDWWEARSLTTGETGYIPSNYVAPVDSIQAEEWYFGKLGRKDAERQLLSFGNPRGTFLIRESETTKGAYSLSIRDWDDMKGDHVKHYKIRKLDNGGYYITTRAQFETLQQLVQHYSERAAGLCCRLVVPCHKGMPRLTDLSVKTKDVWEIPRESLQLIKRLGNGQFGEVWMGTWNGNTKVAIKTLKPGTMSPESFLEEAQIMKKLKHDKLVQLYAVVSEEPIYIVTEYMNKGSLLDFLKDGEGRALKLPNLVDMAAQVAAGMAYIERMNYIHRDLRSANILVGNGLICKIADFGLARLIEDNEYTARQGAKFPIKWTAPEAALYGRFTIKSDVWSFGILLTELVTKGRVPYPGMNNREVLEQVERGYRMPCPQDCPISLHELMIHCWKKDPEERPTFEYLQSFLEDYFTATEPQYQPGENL
Chain of UniProt Q9NX74 (Q9NX74 whole entry, looked up): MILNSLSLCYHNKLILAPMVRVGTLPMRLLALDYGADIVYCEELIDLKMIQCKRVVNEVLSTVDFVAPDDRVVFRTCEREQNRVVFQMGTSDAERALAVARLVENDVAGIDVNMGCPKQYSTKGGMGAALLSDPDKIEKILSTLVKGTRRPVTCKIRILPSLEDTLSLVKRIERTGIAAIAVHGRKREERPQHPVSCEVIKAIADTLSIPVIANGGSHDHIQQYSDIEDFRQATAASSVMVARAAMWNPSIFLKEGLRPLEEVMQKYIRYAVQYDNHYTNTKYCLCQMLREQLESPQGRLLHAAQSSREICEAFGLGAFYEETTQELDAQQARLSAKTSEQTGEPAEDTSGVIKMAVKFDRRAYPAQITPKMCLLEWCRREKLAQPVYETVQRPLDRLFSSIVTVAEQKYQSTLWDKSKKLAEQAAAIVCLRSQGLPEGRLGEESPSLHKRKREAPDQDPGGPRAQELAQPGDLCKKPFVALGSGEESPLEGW
Chain of UniProt Q8NFF5 (Q8NFF5 whole entry, looked up): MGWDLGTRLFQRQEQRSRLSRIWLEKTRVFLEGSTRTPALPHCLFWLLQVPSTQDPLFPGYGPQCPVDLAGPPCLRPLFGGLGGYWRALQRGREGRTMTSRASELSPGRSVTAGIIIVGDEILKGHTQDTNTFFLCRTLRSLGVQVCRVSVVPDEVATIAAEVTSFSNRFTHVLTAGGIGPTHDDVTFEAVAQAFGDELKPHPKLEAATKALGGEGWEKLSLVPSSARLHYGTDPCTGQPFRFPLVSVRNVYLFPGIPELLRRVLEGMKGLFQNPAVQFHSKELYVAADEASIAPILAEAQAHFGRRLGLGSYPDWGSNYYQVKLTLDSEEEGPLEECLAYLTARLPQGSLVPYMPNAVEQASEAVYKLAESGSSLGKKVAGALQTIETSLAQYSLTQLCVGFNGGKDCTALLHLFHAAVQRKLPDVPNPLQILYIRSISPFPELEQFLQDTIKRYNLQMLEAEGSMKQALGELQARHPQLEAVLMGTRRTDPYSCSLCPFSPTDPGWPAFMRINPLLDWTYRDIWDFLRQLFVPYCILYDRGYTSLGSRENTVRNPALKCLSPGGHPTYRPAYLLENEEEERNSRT
Chain of UniProt Q9GZT9 (Q9GZT9 whole entry, looked up): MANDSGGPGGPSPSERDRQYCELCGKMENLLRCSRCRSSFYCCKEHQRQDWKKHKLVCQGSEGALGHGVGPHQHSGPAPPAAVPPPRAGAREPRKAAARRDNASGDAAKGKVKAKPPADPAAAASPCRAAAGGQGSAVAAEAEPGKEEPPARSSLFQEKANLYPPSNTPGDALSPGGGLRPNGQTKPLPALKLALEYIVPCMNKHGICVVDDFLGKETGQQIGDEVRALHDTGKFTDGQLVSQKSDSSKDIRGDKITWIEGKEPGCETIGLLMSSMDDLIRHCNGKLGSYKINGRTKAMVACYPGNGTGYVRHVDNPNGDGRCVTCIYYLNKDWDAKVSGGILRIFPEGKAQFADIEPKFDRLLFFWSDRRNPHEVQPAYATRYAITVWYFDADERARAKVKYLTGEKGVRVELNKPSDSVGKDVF
Chain of UniProt Q15125 (Q15125 whole entry, looked up): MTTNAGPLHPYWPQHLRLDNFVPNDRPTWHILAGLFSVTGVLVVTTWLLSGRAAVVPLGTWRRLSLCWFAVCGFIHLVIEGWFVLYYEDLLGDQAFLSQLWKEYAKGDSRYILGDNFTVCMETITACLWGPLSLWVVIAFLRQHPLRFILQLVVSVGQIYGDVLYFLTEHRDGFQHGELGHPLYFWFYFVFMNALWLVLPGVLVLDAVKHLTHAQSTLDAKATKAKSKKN
Chain of UniProt Q8NEZ5 (Q8NEZ5 whole entry, looked up): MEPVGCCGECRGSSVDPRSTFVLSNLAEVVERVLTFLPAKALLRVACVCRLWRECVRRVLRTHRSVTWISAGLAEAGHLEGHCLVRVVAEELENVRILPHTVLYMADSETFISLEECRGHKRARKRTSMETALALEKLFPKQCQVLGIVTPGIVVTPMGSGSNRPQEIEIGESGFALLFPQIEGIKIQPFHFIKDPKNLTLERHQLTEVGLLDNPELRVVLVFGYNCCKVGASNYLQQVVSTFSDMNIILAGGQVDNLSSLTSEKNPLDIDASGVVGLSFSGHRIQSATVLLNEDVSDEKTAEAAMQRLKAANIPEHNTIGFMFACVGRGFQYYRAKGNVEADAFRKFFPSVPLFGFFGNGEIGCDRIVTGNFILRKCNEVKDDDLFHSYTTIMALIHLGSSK
Chain of UniProt Q9Y285 (Q9Y285 whole entry, looked up): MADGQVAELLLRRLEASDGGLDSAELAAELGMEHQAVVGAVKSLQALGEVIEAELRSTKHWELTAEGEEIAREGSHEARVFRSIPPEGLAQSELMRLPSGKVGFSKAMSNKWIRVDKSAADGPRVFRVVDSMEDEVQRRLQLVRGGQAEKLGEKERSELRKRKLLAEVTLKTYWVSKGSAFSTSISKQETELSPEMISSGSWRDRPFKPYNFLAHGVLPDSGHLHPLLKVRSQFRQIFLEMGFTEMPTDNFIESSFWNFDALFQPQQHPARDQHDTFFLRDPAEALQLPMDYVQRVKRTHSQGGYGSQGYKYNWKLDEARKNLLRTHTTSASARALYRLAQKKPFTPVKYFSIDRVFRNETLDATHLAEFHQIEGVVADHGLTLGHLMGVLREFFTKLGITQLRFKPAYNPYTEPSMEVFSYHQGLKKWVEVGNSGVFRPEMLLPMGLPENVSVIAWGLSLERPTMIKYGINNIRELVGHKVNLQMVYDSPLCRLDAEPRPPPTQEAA

Compound in the first assay: CC[C@@H]1C(=O)N(C)c2cnc(Nc3ccc(C(=O)N[C@H]4CC[C@H](N5CCN(CC6CC6)CC5)CC4)cc3OC)nc2N1C(C)C [volasertib]
Description: log2 fold change, soluble protein after heating vs DMSO (PISA); higher = thermal stabilisation; K562 lysate, 10 uM; active = over 0.2 and 3.5 SD of the protein, either way, in both replicates (recomputed). In outline:
(§1)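 Soluble protein was defined as the supernatant remaining after 21,000xg for 90 min, following pooling of heated aliquots and adjustment to 0.5% NP-40 at 4°C. Before that, crude K562 extract at 1 mg/mL protein in PBS pH 7.4 with 1 mM MgCl2 was treated with 10 μM compound for 30 min and heated for 3 min across 48°C-58°C. Quantification used TMTpro 16plex LC-MS/MS with channel sums equalised, and values are log-two fold changes in thermal stability relative to solvent controls from duplicates.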
Regarding ECI2 (UniProt O75521), the log2 fold change was -0.013 (inactive).
Still for that read-out and setting: the result for DYNC1I2 isoform 5 (UniProt Q13409) reads -0.013 (inactive).
FLAD1 (UniProt Q8NFF5): the log2 fold change was -0.028 (inactive).
Take FBXO22 (UniProt Q8NEZ5): the log2 fold change is -0.027 (inactive).
Turning to EPB41, A0A2R8Y6D0, the log2 fold change was 0.006 (inactive).
On the same count and under the same terms, the result for FAM120B (UniProt Q96EK7) reads -0.029 (inactive); that for GAA (UniProt P10253), 0.015 (inactive).
On the same count and under the same terms, the result for FARSA (UniProt Q9Y285) reads -0.035 (inactive); that for FBXO45 (UniProt P0C2W1), -0.04 (inactive); that for EEFSEC (UniProt P57772), -0.035 (inactive).
EMP3 (UniProt P54852): the log2 fold change was 0.124 (inactive).
Take GATAD2A isoform 3 (UniProt Q86YP4): the log2 fold change is -0.014 (inactive).
Regarding EGLN1 (UniProt Q9GZT9), the log2 fold change is -0.076 (inactive).
Still for that read-out and setting: under FREM2 (UniProt Q5SZK8) stands 0.026 (inactive); under EXOC5 (UniProt O00471), -0.081 (inactive); under EIF2AK1 (UniProt Q9BQI3), -0.287 (active).
Still for that read-out and setting: the result for FXR1 (UniProt P51114) reads -0.022 (inactive); that for FAT2 (UniProt Q9NYQ8), -0.097 (inactive); that for EBP (UniProt Q15125), 0.038 (inactive).
On the same count and under the same terms, the result for FOXK1 (UniProt P85037) reads -0.019 (inactive); that for FXR2 (UniProt P51116), -0.028 (inactive).
As to EIF2B4 (UniProt Q9UI10), the log2 fold change was -0.032 (inactive).
The same measure, in the same setting: the result for EMC7 (UniProt Q9NPA0) reads 0 (inactive); that for GEMIN5 (UniProt Q8TEQ6), -0.069 (inactive); that for DYRK1A (UniProt Q13627), -0.016 (inactive).
On the same count and under the same terms, under ESPL1 (UniProt Q14674) stands 0.09 (inactive).
The same measure, in the same setting: the result for FBXO9 (UniProt Q9UK97) reads -0.012 (inactive).
Turning to ELF2 (UniProt Q15723), the log2 fold change was 0.042 (inactive).
For the target GAPVD1 isoform 6 (UniProt Q14C86), the log2 fold change is -0.036 (inactive).
Still for that read-out and setting: the result for FYN (UniProt P06241) reads 0.046 (inactive); that for ERCC4 (UniProt Q92889), -0.006 (inactive).
Same read-out and setting: under EPB41, A0A2R8Y783 stands 0.057 (inactive); under FBXO38 (UniProt Q6PIJ6), 0.037 (inactive).
On the same count and under the same terms, the result for FTSJ3 (UniProt Q8IY81) reads -0.033 (inactive); that for DUS2 (UniProt Q9NX74), -0.071 (inactive); that for EDC4 (UniProt Q6P2E9), -0.015 (inactive).
For FDFT1 (UniProt P37268), the log2 fold change was -0.069 (inactive).

Compound in the next assay: CCn1c(C(=O)N(C2CC2)C2CC2)cc2c3c(ncn3C)c(Nc3cc(C)n(C)n3)nc21
The description is as above. The procedure, abridged:
as §1
Turning to ECI2 (UniProt O75521), the log2 fold change was 0.004 (inactive).
Same read-out and setting: the result for DYNC1I2 isoform 5 (UniProt Q13409) reads -0.016 (inactive); that for FLAD1 (UniProt Q8NFF5), 0.01 (inactive).
Same read-out and setting: the result for FBXO22 (UniProt Q8NEZ5) reads 0.012 (inactive); that for EPB41, A0A2R8Y6D0, -0.24 (inactive).
Same read-out and setting: under FAM120B (UniProt Q96EK7) stands 0.033 (inactive).
For the target GAA (UniProt P10253), the log2 fold change was -0.021 (inactive).
Same read-out and setting: the result for FARSA (UniProt Q9Y285) reads -0.068 (inactive).
The same measure, in the same setting: under FBXO45 (UniProt P0C2W1) stands 0.062 (inactive); under EEFSEC (UniProt P57772), -0.012 (inactive).
Consider EMP3 (UniProt P54852), for which the log2 fold change is -0.112 (inactive).
Still for that read-out and setting: the result for GATAD2A isoform 3 (UniProt Q86YP4) reads -0.004 (inactive); that for EGLN1 (UniProt Q9GZT9), 0.007 (inactive); that for FREM2 (UniProt Q5SZK8), 0.014 (inactive).
On the same count and under the same terms, under EXOC5 (UniProt O00471) stands 0.02 (inactive).
EIF2AK1 (UniProt Q9BQI3): the log2 fold change is -0.002 (inactive).
FXR1 (UniProt P51114): the log2 fold change is 0.018 (inactive).
Turning to FAT2 (UniProt Q9NYQ8), the log2 fold change was 0.089 (inactive).
Same read-out and setting: under EBP (UniProt Q15125) stands -0.024 (inactive); under FOXK1 (UniProt P85037), 0.013 (inactive); under FXR2 (UniProt P51116), 0.028 (inactive).
On to EIF2B4 (UniProt Q9UI10), for which the log2 fold change is 0.048 (inactive).
On the same count and under the same terms, the result for EMC7 (UniProt Q9NPA0) reads -0.023 (inactive); that for GEMIN5 (UniProt Q8TEQ6), 0.066 (inactive); that for DYRK1A (UniProt Q13627), 0.038 (inactive).
Same read-out and setting: under ESPL1 (UniProt Q14674) stands -0.002 (inactive); under FBXO9 (UniProt Q9UK97), -0.015 (inactive).
As to ELF2 (UniProt Q15723), the log2 fold change is 0.031 (inactive).
The same measure, in the same setting: the result for GAPVD1 isoform 6 (UniProt Q14C86) reads 0.027 (inactive); that for FYN (UniProt P06241), 0.033 (inactive); that for ERCC4 (UniProt Q92889), 0.004 (inactive).
For the target FBXO38 (UniProt Q6PIJ6), the log2 fold change was 0.028 (inactive).
As for FTSJ3 (UniProt Q8IY81), the log2 fold change was 0.024 (inactive).
Turning to DUS2 (UniProt Q9NX74), the log2 fold change was -0.016 (inactive).
Still for that read-out and setting: the result for EDC4 (UniProt Q6P2E9) reads 0.015 (inactive).
As for FDFT1 (UniProt P37268), the log2 fold change was 0.01 (inactive).
